# Data taken from ChEMBL document CHEMBL4513216, “Probing the Open Global Health Chemical Diversity Library for Multistage-Active Starting Points for Next-Generation Antimalarials” (ACS Infect Dis, 2020).
# Out of some 69,000 compounds screened, about 8,600 (12%) showed an effect of 50% or more. Only a selection was taken, and strong results are over-represented in it overall.
# Tested on: Plasmodium berghei
# Assay: Screen against P. berghei liver stage (PbLuc), transformed with Luciferase, at 10uM
# Type: functional, HepG2
# Conditions: tested at 10 uM
row,SMILES,INHIBITION
1,O=C(Cc1csc(-c2nnc[nH]2)n1)N1CCCC1Cn1cccn1 (stereo unspecified),39.5%
2,Cc1cccc(-c2nnn3c2COC(CNCc2nccs2)C3)c1 (stereo unspecified),-10.2%
3,O=C(NCCCN1CCOCC1)c1ccn(-c2ccc3ccccn23)n1,39.8%
4,O=C(NCCc1cccs1)[C@]12COC[C@H]1CN(c1ncccn1)C2,52.1%
5,CN1CC[C@H]2[C@H](C[C@@H](CN3CCCC3)N2c2nccs2)C1,34.5%
6,Cc1nn(C)cc1-c1cc(C(=O)N2CCc3ncc(Cl)cc3C2)no1,38.65%
7,COCc1cccc(CNC(=O)c2c(C)noc2C(C)C)c1,42.9%
8,Cc1nc2c(c(N3CCCOCC3)n1)CCN(c1nccs1)CC2,41.1%
9,Cc1cccc(O[C@H]2COCCN(Cc3sc(C)nc3C)C2)n1,-60.9%
10,Cc1cn2c(n1)C(CNCc1cccc3c1OCO3)CCC2 (stereo unspecified),62%
11,Cc1cc2n(n1)[C@@H](C(F)(F)F)C[C@@H](C1CCN(C(=O)C(C)C)CC1)N2,-26.2%
12,CN(C)CCOCc1cncc2c1CCN(Cc1ccccn1)C2,-8.51%
13,Cc1csc(N(C)C(=O)C(c2c(F)cccc2Cl)N(C)C)n1 (stereo unspecified),9.04%
14,N#Cc1ncn(Cc2c(F)cccc2Cl)n1,64.4%
15,CC(c1nc(C2CC2)no1)N(C)Cc1cccc(F)c1 (stereo unspecified),53.4%
16,CCCn1ncc(CN2C[C@@H]3CCCN3C[C@H]2CCSC)c1C,37.6%
17,O=C(O)c1cc(S(=O)(=O)N2CCOc3ccccc32)cc(Cl)c1Cl,23.25%
18,Cn1nc(CN2CCOCC2)c2c1CN(Cc1ccsc1)C2,8.03%
19,CCOc1ccccc1Oc1ccc(CN)cn1,60.3%
20,Cc1cnc2cc(C3CCN(C(=O)c4ccncc4)CC3)[nH]c2n1,38.8%
21,O=S(=O)(c1ccc(F)cc1)N1CCCC1c1cc[nH]n1 (stereo unspecified),33.7%
22,CC(C)c1nnc2sc(CC3CN(Cc4ccccc4)CCO3)nn12 (stereo unspecified),42.8%

row,SMILES,INHIBITION
1,Cc1nc(-c2nnc[nH]2)sc1C(=O)N1CCCC1CC(C)(C)C (stereo unspecified),-10.2%
2,Cc1nc(C)n(CC2CN(CC(=O)Nc3nccs3)CCO2)n1 (stereo unspecified),30.1%
3,O=C(c1cnccn1)N1C[C@@H](OCc2ccncc2)[C@@H]2OCCC[C@@H]21,33%
4,N#Cc1cccc(OCc2ccoc2C(=O)N2CCCCCC2)c1,5.91%
5,CC(NC(=O)CN1CCN(c2ccncc2Cl)CC1)c1ccco1 (stereo unspecified),71.3%
6,Cc1ccc(C(=O)N2CCC(n3cc(CO)nn3)CC2)cn1,55.9%
7,COc1ccccc1CNCCc1cccc(C(N)=O)c1,2.22%
8,O=C1NCC(C(=O)Nc2ncc(Cc3ccccc3F)s2)N1 (stereo unspecified),-17.4%
9,COCCC(=O)N1CCN(CC2CC2)c2ncccc2C1,55.7%
10,CC(C)NC(=O)c1nnc2ccc(N3CCOCC3)cc2n1,-3.11%
11,CSCC(CCO)NC(=O)Nc1cccc(Br)c1C (stereo unspecified),36.8%
12,CNC(=O)[C@H]1C[C@@H]2CN(C(=O)c3ccncc3)C[C@@H]2N1S(C)(=O)=O,20.4%
13,COc1cccc(-c2noc(-c3ccc(NCCCO)nc3)n2)c1OC,43.9%
14,CC(C)c1cc(NC(CO)CO)n2nccc2n1,33.2%
15,Cc1ccc(NS(=O)(=O)c2cccc(C#N)c2)c(CN(C)C)c1,-0.613%
16,Cc1cc(CCC(N)=O)cc(C2CCCN2Cc2ccccn2)n1 (stereo unspecified),18.3%
17,CCOC(=O)[C@H]1[C@@H](O)C(=O)N(C)C12CCN(C(=O)CC(C)C)CC2,22.2%
18,CS(=O)(=O)c1ncc(CN2CCN3CCCC3C2)n1CC1CCCCC1 (stereo unspecified),12.3%
19,c1cc(CNc2ncc(-c3cnccn3)c(C3CC3)n2)ccn1,75.9%
20,CNC(=O)[C@@]12CCO[C@@H]1CCN(S(=O)(=O)c1cccnc1)C2,23.9%
21,COCc1nc(NC(C)Cc2cc(C)n[nH]2)c2cnn(C)c2n1 (stereo unspecified),25.4%
22,COCC(=O)Nc1cnn(COc2ccc(F)cc2Cl)c1,0.348%

row,SMILES,INHIBITION
1,Cc1ccc(F)cc1S(=O)(=O)N1C[C@@H](C)[C@@](C)(O)C1,43.6%
2,O=C(NCC(O)c1ccc(F)cc1F)c1cccnc1O (stereo unspecified),38.3%
3,CCN1CCC(N2CCC(C(=O)N(C)C)CC2)CC1,15.6%
4,Cc1cccc(CN2CCC(c3csc4nccn34)CC2)n1,15.55%
5,O=C(c1ccco1)N1CCOCC2(C1)CN(c1ccccn1)C(=O)CO2 (stereo unspecified),22.4%
6,CNc1cnc(CC2COCCN(Cc3ccccc3)C2)cn1 (stereo unspecified),9.05%
7,CCc1nnc2n1CCN(C(=O)c1cc(C)n(-c3ccccc3)c1C)C2,5.9%
8,COc1ccc(C(=O)c2cnc(C(C)C)n2C)cc1,33.9%
9,Cc1ccccc1NS(=O)(=O)c1cc2c(c(C(=O)O)c1)OCCO2,35.3%
10,O=C(COCc1nc(-c2ccncc2)no1)N1CCOCC1,1.06%
11,c1cncc(N2CCO[C@H]3CN(CC4CCOC4)C[C@H]32)c1 (stereo partly specified),62%
12,CCc1ncc(C(=O)N2CCN(Cc3ncccc3C)CC2)cn1,7.25%
13,c1cc(CNCc2cccc3c2OCCO3)cc(Cn2cncn2)c1,-8.41%
14,Cc1cc(=O)[nH]cc1C(=O)N1CCN(C)c2ccccc2C1,42.8%
15,COc1ncccc1CN1CCC2(CC1)COCCN2C,70.4%
16,NS(=O)(=O)CCNC(=O)C1(c2ccc(Br)cc2)CC1,-8.19%
17,Cc1nc(C)n(CC2CCCN(c3ncnc4ccsc34)C2)n1 (stereo unspecified),83.1%
18,CSc1ccc(NCc2csc(C)n2)cc1F,-35%
19,CC(C)n1nc(Cn2cccc2)c2c1CN(Cc1ccoc1)C2,54.1%
20,CN1CCOC[C@H]1c1nc(-c2ccccc2)c[nH]1,-23.1%
21,CN(C)S(=O)(=O)N1CCN(c2ccnc(N3CCCC3)n2)CC1,5.14%
22,CN(C)C1(CNc2nccc(C3CCCC3)n2)CCOCC1,-15.3%

row,SMILES,INHIBITION
1,CCO[C@H]1CO[C@@]2(CCCN(S(=O)(=O)c3ccccc3)C2)C1,23.9%
2,CC(C)CCCNC(=O)Nc1ccc(Cl)c(C(N)=O)c1,-57.4%
3,CN(C)c1nc2c(c(=O)[nH]1)Cc1ccccc1OC2,54.4%
4,c1csc(CN2CCC3(CC2)COCCN3CC2CC2)n1,50.7%
5,COc1cc(C2(C(=O)NC3CCN(C4CC4)CC3)CC2)ccc1C,51.5%
6,CCN1CCC(CC(=O)NC[C@H]2CCc3ccccc3O2)CC1,39.9%
7,CC(C)NC(=O)C1c2c(ncn2C(C)C)CCN1Cc1ccccc1 (stereo unspecified),8.67%
8,CS(=O)(=O)N1CCC2(CCCN(c3ncc(F)cn3)C2)C1 (stereo unspecified),28.2%
9,CNC(=O)c1sc2ccccc2c1C1CCN(c2nc(C)cc(C)n2)C1 (stereo unspecified),0.696%
10,CN(C)C(=O)CCc1cncc(C2CCCN2Cc2ccccn2)n1 (stereo unspecified),-1.85%
11,Cc1noc(NC(=O)c2ccc(F)cc2)n1,25.1%
12,COCCCn1ccnc1-c1cnc(OC)nc1,10.1%
13,COc1cccc(CCC2CCCN(C(=O)c3ccc(=O)n(C)n3)C2)c1 (stereo unspecified),40.5%
14,COc1ccc(C)cc1CN(C)CCCNS(C)(=O)=O,23%
15,CC(=O)N1CCOCC2(CCN(Cc3ccc(C)s3)CC2)C1,20.2%
16,O=C(O)c1cc2c(nc1N1CCCC1)CCN(C1CCOCC1)CC2,-15.3%
17,Cc1oc(C(C)C)cc1C(=O)N1CCN(c2cnn(C)c(=O)c2)CC1,51.1%
18,CCn1nnnc1-c1cccc(NC(N)=O)c1,8.18%
19,CN1CCN(CC2CC2)C(=O)c2cnc(N3CCCCC3)nc21,7.64%
20,O=c1c2c[nH]c(N3CCCC3)nc-2cn1C1CCS(=O)(=O)C1 (stereo unspecified),42.1%
21,Cc1cnn(CC2CCCN2C(=O)Cc2ccc(C)nc2)c1 (stereo unspecified),17.4%
22,COC(=O)CN1CCCN(C(=O)CCOc2cccc(C)c2C)CC1,29.7%

row,SMILES,INHIBITION
1,CCCc1nnc(NC(=O)N2CCCC(NC(C)=O)C2)s1 (stereo unspecified),17%
2,Cc1nc(-c2ccc(C(=O)O)cc2)cc(C2CCN(C(C)C)CC2)n1,26.3%
3,O=C([C@H]1C[C@H]2OCC[C@H]2N(C(=O)c2ccccn2)C1)N1CCCCO1,22.2%
4,Cc1ccc(N2CC[C@H]3CN(C(=O)c4ccn(C)n4)C[C@H]3C2)nn1,75.6%
5,CCC(CC)CN1CCC2(CCCN(c3ncccn3)C2)C1 (stereo unspecified),62.5%
6,Cc1cc(C)n(CC2CCCN2C(=O)c2ccc3[nH]c(=O)[nH]c3c2)n1 (stereo unspecified),16.3%
7,CC(C)c1nnc2n1CCN(Cc1cccc3c1OCCO3)C2,-67.8%
8,CCNc1cc2c(nn1)CCN(C(=O)C(C)c1c(C)noc1C)C2 (stereo unspecified),31.9%
9,CC(C)NC(=O)[C@H]1C[C@H]2CN(C(=O)NCCc3ccccc3)C[C@@H]1O2,5.67%
10,Cc1nnc(C2CCN(c3ncccn3)CC2)o1,25.8%
11,COC(=O)c1cc(CN2CCN(c3ncccc3C)CC2)ccc1O,71%
12,O=C(CCN1C(=O)CCC1=O)Nc1cnn(-c2ccccc2Cl)c1,28.5%
13,Cn1cnc2c1C(C(=O)N1CCCO1)N(C(=O)c1ccccc1)CC2 (stereo unspecified),70.4%
14,Cc1nnsc1C(=O)N1CCC(c2nc3ccccc3[nH]2)CC1,65.4%
15,COc1ncccc1CN1CC[C@]2(C[C@@H](OCc3ccccn3)CO2)C1,-3.52%
16,COc1ccccc1NC(=O)N1CCCC1c1ccco1 (stereo unspecified),1.45%
17,CC(C)Nc1cc(N2CCC(n3cc(C4CCCC4)nn3)CC2)ncn1,16.1%
18,C[C@@H]1CN(S(=O)(=O)c2ccc(F)cc2F)C[C@]1(C)O,45.6%
